These results are taken from the supplement of paper PMC9801561.

Experiment [1] concerns Escherichia coli Nissle 1917. Kind of experiment: area under OmniLog respiration curve over 48 h (OmniLog units x h); higher = more growth / nutrient utilisation; extreme values may be limits of the assay. The following applies: incubation: 48 h, 37 °C.
The test system of experiment [2] is Escherichia coli Nissle 1917. Kind of experiment: DuctApe activity index of respiration/growth curve (0 no growth to 9 maximum) (index 0-9); higher = more growth / nutrient utilisation, active = 3 or more; extreme values may be limits of the assay. The following applies: incubation: 48 h, 37 °C.
Where [3] appears, read: nutrient role: sole phosphorus source (pyruvate carbon).
Setting [4] is: nutrient role: C-Source, carbohydrate.
Setting [5] is: nutrient role: C-Source, carboxylic acid.
The mark [6] stands for this setting: nutrient role: sole sulfur source (pyruvate carbon).
The mark [7] stands for this setting: nutrient role: sole nitrogen source (pyruvate carbon).
The mark [8] stands for this setting: nutrient role: C-Source, amino acid.

± gives the standard deviation of the averaged measurements.
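Wherever DuctApe activity index of respiration/growth curve (0 no growth to 9 maximum) is given: biolog PM4 phosphorus and sulfur plates, tetrazolium violet dye reduction read in the OmniLog every 15 min, kinetic curves scored by DuctApe, each plate run in triplicate.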

In the case of `Nc1ncnc2c1ncn2[C@@H]1O[C@H](COP(=O)(O)O)[C@@H](O)[C@H]1O` [Adenosine 5`-Monophosphate], the “area under OmniLog respiration curve” value in experiment [1] (setting [3]) is 9380 ± 770. Moreover, in experiment [2] (setting [3]), the DuctApe activity index is 8.67 (active).
On to `OC[C@@H](O)[C@@H](O)CO` [i-Erythritol], for which the “area under OmniLog respiration curve” value in experiment [1] (setting [4]) worked out at 4.72. Also, the DuctApe activity index in experiment [2] (setting [4]) was 0 (inactive).
For `O=C(O)[C@H]1OC(O)[C@H](O)[C@@H](O)[C@H]1O` (stereo partly drawn) [D-Galacturonic acid], the “area under OmniLog respiration curve” value in experiment [1] (setting [5]) worked out at 10200 ± 880. Moreover, in experiment [2] (setting [5]), the DuctApe activity index is 9 (active).
`OC[C@H]1O[C@H](OC[C@H]2OC(O)[C@H](O)[C@@H](O)[C@@H]2O)[C@H](O)[C@@H](O)[C@H]1O` (stereo partly drawn) [D-Melibiose]: the “area under OmniLog respiration curve” value in experiment [1] (setting [4]) was 7880 ± 1000. In addition, in experiment [2] (setting [4]), the DuctApe activity index was 7.67 (active).
On to `O=c1ccn([C@@H]2O[C@H](CO)[C@@H](OP(=O)(O)O)[C@H]2O)c(=O)[nH]1` [Uridine 3`-Monophosphate], for which the “area under OmniLog respiration curve” value in experiment [1] (setting [3]) stood at 9010 ± 750. Further, in experiment [2] (setting [3]), the DuctApe activity index was 8.67 (active).
With `C=C(OP(=O)(O)O)C(=O)O` [Phosphoenol Pyruvate], the “area under OmniLog respiration curve” value in experiment [1] (setting [3]) turned out to be 9270 ± 480. Also, in experiment [2] (setting [3]), the DuctApe activity index is 9 (active).
Take `C[S+]([O-])CC[C@H](N)C(=O)O` (stereo partly drawn) [L-Methionine Sulfoxide]: in experiment [1] (setting [6]), the “area under OmniLog respiration curve” value is 5350 ± 130. Also, the DuctApe activity index in experiment [2] (setting [6]) was 7 (active).
For the compound `CC1OC(O)C(O)C(O)C1O` [L-Fucose], the “area under OmniLog respiration curve” value in experiment [1] (setting [4]) is 7650 ± 700. The DuctApe activity index in experiment [2] (setting [4]) was 7.67 (active).
For `Cc1c[nH]c(=O)[nH]c1=O` [Thymine], in experiment [1] (setting [7]), the “area under OmniLog respiration curve” value was 67 ± 110. Moreover, the DuctApe activity index in experiment [2] (setting [7]) is 0 (inactive).
Taken in the same sequence, the figures for `C[C@H](N)C(=O)N[C@@H](Cc1cnc[nH]1)C(=O)O` were 6900 ± 1400 and 7.67 (active).
Taken in the same sequence, the figures for `C[C@H](N)C(=O)N[C@@H](CCC(N)=O)C(=O)O` were 8550 ± 1600 and 8 (active).
`N[C@@H](CS(=O)O)C(=O)O` [L-Cysteine Sulfinic acid]: the “area under OmniLog respiration curve” value in experiment [1] (setting [6]) amounted to 7460 ± 360. Moreover, in experiment [2] (setting [6]), the DuctApe activity index was 7.67 (active).
As to `Nc1cc[nH]c(=O)n1` [Cytosine], in experiment [1] (setting [7]), the “area under OmniLog respiration curve” value is 5890 ± 1100. Further, the DuctApe activity index in experiment [2] (setting [7]) is 7 (active).
As to `OC[C@@H](O)[C@H](O)[C@@H](O)CO` [Xylitol], the “area under OmniLog respiration curve” value in experiment [1] (setting [4]) was determined as 4.72. The DuctApe activity index in experiment [2] (setting [4]) is 0 (inactive).
Regarding `CS(=O)(=O)O` [Methane Sulfonic acid], in experiment [1] (setting [6]), the “area under OmniLog respiration curve” value was determined as 5490 ± 300. In addition, the DuctApe activity index in experiment [2] (setting [6]) was 6.67 (active).
For the compound `O=c1cc[nH]c(=O)[nH]1` [Uracil], in experiment [1] (setting [7]), the “area under OmniLog respiration curve” value was determined as 103 ± 170. In experiment [2] (setting [7]), the DuctApe activity index is 0 (inactive).
Take `OC[C@H]1O[C@H](O[C@H]2[C@H](O)[C@@H](O)[C@H](O)O[C@@H]2CO)[C@H](O)[C@@H](O)[C@@H]1O` [Maltose]: the “area under OmniLog respiration curve” value in experiment [1] (setting [4]) was 7970 ± 810. Also, in experiment [2] (setting [4]), the DuctApe activity index is 7.67 (active).
On to `O=C(O)Cc1cccc(O)c1` [m-Hydroxyphenyl Acetic acid], for which the “area under OmniLog respiration curve” value in experiment [1] (setting [5]) is 114 ± 120. In addition, the DuctApe activity index in experiment [2] (setting [5]) was 0.667 (inactive).
Regarding `C[C@H](O)[C@@H](N)C(=O)O` [D-Threonine], in experiment [1] (setting [8]), the “area under OmniLog respiration curve” value was 291 ± 470. In addition, in experiment [2] (setting [8]), the DuctApe activity index is 0.667 (inactive).
As to `NCC(=O)N[C@@H](CCC(N)=O)C(=O)O`, in experiment [1] (setting [7]), the “area under OmniLog respiration curve” value was 8900 ± 1400. The DuctApe activity index in experiment [2] (setting [7]) was 8.67 (active).
For `CO[C@H]1O[C@H](CO)[C@H](O)[C@H](O)[C@H]1O` [a-Methyl-D-Galactoside], in experiment [1] (setting [4]), the “area under OmniLog respiration curve” value came out at 8070 ± 460. The DuctApe activity index in experiment [2] (setting [4]) is 8 (active).
On to `O=C(O)C(=O)O` [Oxalic acid], for which, in experiment [1] (setting [5]), the “area under OmniLog respiration curve” value came to 5.41 ± 1.2. For the same compound, the DuctApe activity index in experiment [2] (setting [5]) was 0 (inactive).
For `O=P1(O)OP(=O)(O)OP(=O)(O)O1` [Trimetaphosphate], the “area under OmniLog respiration curve” value in experiment [1] (setting [3]) came to 9730 ± 800. In experiment [2] (setting [3]), the DuctApe activity index is 9 (active).
Regarding `CCCCCC(=O)O` [Caproic acid], the “area under OmniLog respiration curve” value in experiment [1] (setting [5]) stood at 4.72. In experiment [2] (setting [5]), the DuctApe activity index is 0 (inactive).
With `CO[C@H]1O[C@H](CO)[C@@H](O)[C@H](O)[C@@H]1O` [a-Methyl-D-Mannoside], the “area under OmniLog respiration curve” value in experiment [1] (setting [4]) was 16.9 ± 21. Further, in experiment [2] (setting [4]), the DuctApe activity index was 0 (inactive).
On to `O=C(O)C(O)COP(=O)(O)O` [D-3-Phospho-Glyceric acid], for which, in experiment [1] (setting [3]), the “area under OmniLog respiration curve” value worked out at 9300 ± 690. Also, the DuctApe activity index in experiment [2] (setting [3]) was 8.67 (active).
Regarding `N[C@@H](CCC(=O)N[C@@H](CS)C(=O)NCC(=O)O)C(=O)O` [Glutathione], the “area under OmniLog respiration curve” value in experiment [1] (setting [6]) amounted to 1690 ± 30. The DuctApe activity index in experiment [2] (setting [6]) is 5 (active).
In the case of `OC[C@H]1OC(O)[C@H](O)[C@@H](O)[C@H]1O` (stereo partly drawn) [D-Galactose], the “area under OmniLog respiration curve” value in experiment [1] (setting [4]) was found to be 7350 ± 520. In addition, the DuctApe activity index in experiment [2] (setting [4]) was 7.67 (active).
As for `NCC(=O)N[C@@H](CC(=O)O)C(=O)O`, the “area under OmniLog respiration curve” value in experiment [1] (setting [8]) was found to be 8800 ± 750. The DuctApe activity index in experiment [2] (setting [8]) is 8.67 (active).
`OC[C@H]1O[C@@H](S)[C@H](O)[C@@H](O)[C@@H]1O` [1-Thio-b-D-Glucose]: the “area under OmniLog respiration curve” value in experiment [1] (setting [6]) came to 1240 ± 430. In experiment [2] (setting [6]), the DuctApe activity index was 2.67 (inactive).
